From PubChem BioAssay (Tox21)
Records with an inconclusive call do not appear. Active and inactive are the calls of the source. Unless noted, calls come from the whole dose curve.

Assays:
[1] = qHTS assay to identify small molecule agonists of the NFkB signaling pathway (AID 1159509; active = well fitted curve in the direction sought with a large enough effect in the signal ratio in the repeat runs, not every such curve was filed as active; the % refers to the signal ratio; note: series mostly up to about 61 µM; % is set by controls: 0 for no effect and ±100 for the full control effect)
Method in brief: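 Pathway activation was measured in ME-180 cells stably expressing beta-lactamase under NF-kB response element control. Substrate cleavage was read as the 460/530 nm emission shift after 5 hr compound incubation.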

[2] = qHTS assay to identify small molecule agonists of the NFkB signaling pathway - cell viability counter screen (AID 1159515); note: series mostly up to about 61 µM; % is set by controls: 0 for no effect and ±100 for the full control effect; nearly all actives have a fitted effect of over 55% in size
Method in brief: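 Plate 2,000 NFkB-bla ME-180 cells/well; incubate overnight. Add compounds, 5 hr at 37 C. Add FRET substrate, 1.5 hr RT. Add CellTiter-Glo, 30 min RT; read luminescence.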

[3] = qHTS assay to identify small molecule agonists of the endoplasmic reticulum stress response signaling pathway (AID 1159516; active = well fitted activation curve with a large enough effect in the signal ratio in the repeat runs, not every such curve was filed as active; the % refers to the signal ratio; note: % is set by controls: 0 for no effect and ±100 for the full control effect)
Method in brief: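 Beta-lactamase expression from the ER stress response element in HeLa reporter cells is quantified with the LiveBLAzer B/G FRET substrate, read at 405 nm excitation after 2 hr at room temperature, following 5 hr compound treatment at 37 C.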

[4] = qHTS assay to identify small molecule agonists of the endoplasmic reticulum stress response signaling pathway - cell viability counter screen (AID 1159517); note: series mostly up to about 61 µM; % is set by controls: 0 for no effect and ±100 for the full control effect; nearly all actives have a fitted effect of over 50% in size
Method in brief: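 In parallel with the ESRE reporter read, cytotoxicity was scored by CellTiter-Glo luminescence (30 min, room temperature) on HeLa ESRE-bla cells dosed for 5 hr.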

[5] = qHTS assay to identify small molecule antagonists of the retinoid-related orphan receptor gamma (ROR-gamma) signaling pathway - cell viability counter screen (AID 1159520; active = well fitted curve in the direction sought with a large enough effect in the repeat runs; an effect the other way counts as inactive or inconclusive; note: % is set by controls: 0 for no effect and ±100 for the full control effect; nearly all actives have a fitted effect of over 50% in size)
Method in brief: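 Tet-on ROR gamma CHO cells were given compounds for 2 hr, then doxycycline hyclate at 1 uM final, and incubated 16 hr at 37 C. Viability was measured as ATP content by CellTiter-Glo luminescence.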

[6] = biological target: Nuclear receptor ROR-gamma (Homo sapiens) (UniProt P51449); assay: qHTS assay to identify small molecule antagonists of the retinoid-related orphan receptor gamma (ROR-gamma) signaling pathway (AID 1159521; active = well fitted curve in the direction sought with a large enough effect in the repeat runs; an effect the other way counts as inactive or inconclusive;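 note: CHO cells with doxycycline inducible ROR-gamma driving an RORE luciferase reporter; top concentration of the series differs between compounds; % is set by controls: 0 for no effect and ±100 for the full control effect; nearly all actives have a fitted effect of over 50% in size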)
Method in brief: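 CHO cells expressing RORγ under a TET-on promoter, luciferase under RORE control. Dox 1 uM final, 16 h; compounds added 2 h prior. Luminescence decrease measured.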

[7] = qHTS assay to identify small molecule agonists of the AP-1 signaling pathway - cell viability counter screen (AID 1159525); note: nearly all actives have a fitted effect of over 55% in size
Method in brief: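 Same-well cytotoxicity counter screen of the Tox21 10K library in ME-180 cells. The readout is ATP-dependent luminescence after 5 h compound treatment. Data are normalised to DMSO and tetra n-octyl ammonium bromide controls.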

[8] = qHTS assay to identify small molecule agonists of the AP-1 signaling pathway (AID 1159526); note: % is set by controls: 0 for no effect and ±100 for the full control effect
[9] = qHTS assay to identify small molecule agonists of the vitamin D receptor (VDR) signaling pathway - cell viability counter screen (AID 743224; active = well fitted curve in the direction sought with a large enough effect in the repeat runs; an effect the other way counts as inactive or inconclusive; note: series mostly up to about 63 µM; % is set by controls: 0 for no effect and ±100 for the full control effect; nearly all actives have a fitted effect of over 50% in size)
Method in brief: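 In parallel with the bla FRET readout, cytotoxicity toward VDR-bla cells after 16 h compound exposure was assessed by CellTiter-Glo, with luminescence recorded after a 30 min room-temperature incubation.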

[10] = qHTS assay to identify small molecule antagonists of the vitamin D receptor (VDR) signaling pathway - cell viability counter screen (AID 743225; active = well fitted curve in the direction sought with a large enough effect in the repeat runs; an effect the other way counts as inactive or inconclusive)
Method in brief: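 Luminescent cell viability (CellTiter-Glo) in VDR-bla HEK 293T cells after 16 h compound exposure at 37C in the presence of 3 nM final 1-alpha,25-dihydroxy vitamin D3.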

CCCCCCCCS(=O)(=O)Cl
inactive: outcome [1] | outcome [2] | outcome [3] | outcome [4] | outcome [5] | Potency [6] | Potency [7] | outcome [8]

Cc1ccc(C#N)cc1
inactive: Potency [9] | Potency [10] | outcome [1] | outcome [2] | outcome [3] | outcome [4] | outcome [5] | Potency [6] | Potency [7] | outcome [8]

NC(=O)c1ccc(N)cc1
inactive: Potency [9] | Potency [10] | outcome [1] | outcome [2] | outcome [3] | outcome [4] | outcome [5] | Potency [6] | Potency [7] | outcome [8]

N[C@H](C(=O)O)c1ccc(O)cc1
inactive: Potency [9] | Potency [10] | outcome [1] | outcome [2] | outcome [3] | outcome [4] | activity, negative = cytotoxicity [5] 3.98% [at 19 µM] | Potency [6] | viability change, negative = cytotoxic [7] 10.2% [at 15.8 µM] | outcome [8]

N=C(N)c1ccccc1
inactive: outcome [1] | outcome [2] | outcome [3] | outcome [4] | outcome [5] | Potency [6] | Potency [7] | outcome [8]

C=C1CC[C@H]2C[C@@H]1C2(C)C
inactive: Potency [9] | Potency [10] | outcome [1] | outcome [2] | outcome [3] | outcome [4] | outcome [5] | Potency [6] | Potency [7] | outcome [8]

CCOC(=O)c1ccc(C)cc1
inactive: Potency [9] | Potency [10] | outcome [1] | outcome [2] | outcome [3] | outcome [4] | outcome [5] | Potency [6] | Potency [7] | outcome [8]

CO[Si](CCCOCC1CO1)(OC)OC (stereo not given)
inactive: Potency [9] | outcome [1] | outcome [2] | outcome [3] | outcome [4] | outcome [5] | Potency [6] | Potency [7] | outcome [8]

CN(C)CCCNCCCN(C)C
inactive: Potency [9] | outcome [1] | outcome [2] | outcome [3] | outcome [4] | outcome [5] | Potency [6] | Potency [7] | outcome [8]

Nc1ccc(S(=O)(=O)Nc2ccnn2-c2ccccc2)cc1
inactive: Potency [9] | outcome [1] | outcome [2] | outcome [3] | outcome [4] | activity, negative = cytotoxicity [5] 2.08% [at 19 µM] | Potency [6] | viability change, negative = cytotoxic [7] 2.53% [at 15.8 µM] | outcome [8]

N[C@H]1CN(c2c(F)cc3c(=O)c(C(=O)O)cn(C4C[C@H]4F)c3c2Cl)CC12CC2 (stereo not given in full)
inactive: Potency [9] | Potency [10] | outcome [1] | outcome [2] | outcome [3] | outcome [4] | outcome [5] | Potency [6] | Potency [7] | outcome [8]

COc1cc(C(=O)N2CCCCCCC2)cc(OC)c1OC
inactive: Potency [9] | Potency [10] | outcome [1] | outcome [2] | outcome [3] | outcome [4] | outcome [5] | Potency [6] | Potency [7] | outcome [8]

NS(=O)(=O)c1cc(C(=O)O)cc(N2CCCC2)c1Oc1ccccc1
inactive: Potency [9] | Potency [10] | outcome [1] | outcome [2] | outcome [3] | outcome [4] | outcome [5] | Potency [6] | Potency [7] | outcome [8]

CCCCNC(=O)NCCCC
inactive: outcome [1] | outcome [2] | outcome [3] | outcome [4] | outcome [5] | Potency [6] | Potency [7] | outcome [8]

OCCOc1ccc(OCCO)cc1
inactive: Potency [9] | outcome [1] | outcome [2] | outcome [3] | outcome [4] | outcome [5] | Potency [6] | Potency [7] | outcome [8]

NCCc1cnc[nH]1
inactive: Potency [9] | Potency [10] | outcome [1] | outcome [2] | outcome [3] | outcome [4] | outcome [5] | Potency [6] | Potency [7] | outcome [8]

Oc1ccc(C2CNCCc3c2cc(O)c(O)c3Cl)cc1 (stereo not given)
inactive: Potency [9] | Potency [10] | outcome [1] | outcome [2] | outcome [3] | outcome [4] | outcome [5] | Potency [6] | Potency [7] | outcome [8]

C=CCOCC(CC)(CO)COCC=C
inactive: Potency [9] | Potency [10] | outcome [1] | outcome [2] | outcome [3] | outcome [4] | outcome [5] | Potency [6] | Potency [7] | outcome [8]

OCCCC1CCCCC1
inactive: Potency [9] | outcome [1] | outcome [2] | outcome [3] | outcome [4] | outcome [5] | Potency [6] | Potency [7] | outcome [8]

N#Cc1ccc(C2CCCc3cncn32)cc1 (stereo not given)
inactive: Potency [9] | outcome [1] | outcome [2] | outcome [3] | outcome [4] | outcome [5] | Potency [6] | Potency [7] | outcome [8]

CC1(C)C(O)C(C)(C)C1O (stereo not given)
inactive: Potency [9] | Potency [10] | outcome [1] | outcome [2] | outcome [3] | outcome [4] | outcome [5] | Potency [6] | Potency [7] | outcome [8]

CC(C)OC(=O)c1ccccc1
inactive: Potency [9] | outcome [1] | outcome [2] | outcome [3] | outcome [4] | outcome [5] | Potency [6] | Potency [7] | outcome [8]

CCOC(=O)c1cccc(N)c1
inactive: Potency [9] | Potency [10] | outcome [1] | outcome [2] | outcome [3] | outcome [4] | outcome [5] | Potency [6] | Potency [7] | outcome [8]

N=C(N)c1ccc2cc(OC(=O)c3ccc(N=C(N)N)cc3)ccc2c1
inactive: Potency [9] | Potency [10] | outcome [1] | outcome [2] | outcome [3] | outcome [4] | outcome [5] | Potency [6] | Potency [7] | outcome [8]

O=C(O)Cc1ccc(CCNS(=O)(=O)c2ccc(Cl)cc2)cc1
inactive: Potency [9] | outcome [1] | outcome [2] | outcome [3] | outcome [4] | outcome [5] | Potency [6] | Potency [7] | outcome [8]

CCCCCSCCCCC
inactive: Potency [9] | Potency [10] | outcome [1] | outcome [2] | outcome [3] | outcome [4] | outcome [5] | Potency [6] | Potency [7] | outcome [8]

O=C1CC2CC1C1CCCC21 (stereo not given)
inactive: Potency [9] | outcome [1] | outcome [2] | outcome [3] | outcome [4] | outcome [5] | Potency [6] | Potency [7] | outcome [8]
